Screening data (PubChem)
NSD2 inh: NSD2 (human) methyltransferase inhibition | O96028 | NSD2 peptide methylation, AlphaScreen, 120 min | inhibition, % at 12.5 µM | 310,000 tested, 0.54% active | AID 743445; in the data active = inhibition above about 50%
Target sequence (O96028 whole entry, looked up): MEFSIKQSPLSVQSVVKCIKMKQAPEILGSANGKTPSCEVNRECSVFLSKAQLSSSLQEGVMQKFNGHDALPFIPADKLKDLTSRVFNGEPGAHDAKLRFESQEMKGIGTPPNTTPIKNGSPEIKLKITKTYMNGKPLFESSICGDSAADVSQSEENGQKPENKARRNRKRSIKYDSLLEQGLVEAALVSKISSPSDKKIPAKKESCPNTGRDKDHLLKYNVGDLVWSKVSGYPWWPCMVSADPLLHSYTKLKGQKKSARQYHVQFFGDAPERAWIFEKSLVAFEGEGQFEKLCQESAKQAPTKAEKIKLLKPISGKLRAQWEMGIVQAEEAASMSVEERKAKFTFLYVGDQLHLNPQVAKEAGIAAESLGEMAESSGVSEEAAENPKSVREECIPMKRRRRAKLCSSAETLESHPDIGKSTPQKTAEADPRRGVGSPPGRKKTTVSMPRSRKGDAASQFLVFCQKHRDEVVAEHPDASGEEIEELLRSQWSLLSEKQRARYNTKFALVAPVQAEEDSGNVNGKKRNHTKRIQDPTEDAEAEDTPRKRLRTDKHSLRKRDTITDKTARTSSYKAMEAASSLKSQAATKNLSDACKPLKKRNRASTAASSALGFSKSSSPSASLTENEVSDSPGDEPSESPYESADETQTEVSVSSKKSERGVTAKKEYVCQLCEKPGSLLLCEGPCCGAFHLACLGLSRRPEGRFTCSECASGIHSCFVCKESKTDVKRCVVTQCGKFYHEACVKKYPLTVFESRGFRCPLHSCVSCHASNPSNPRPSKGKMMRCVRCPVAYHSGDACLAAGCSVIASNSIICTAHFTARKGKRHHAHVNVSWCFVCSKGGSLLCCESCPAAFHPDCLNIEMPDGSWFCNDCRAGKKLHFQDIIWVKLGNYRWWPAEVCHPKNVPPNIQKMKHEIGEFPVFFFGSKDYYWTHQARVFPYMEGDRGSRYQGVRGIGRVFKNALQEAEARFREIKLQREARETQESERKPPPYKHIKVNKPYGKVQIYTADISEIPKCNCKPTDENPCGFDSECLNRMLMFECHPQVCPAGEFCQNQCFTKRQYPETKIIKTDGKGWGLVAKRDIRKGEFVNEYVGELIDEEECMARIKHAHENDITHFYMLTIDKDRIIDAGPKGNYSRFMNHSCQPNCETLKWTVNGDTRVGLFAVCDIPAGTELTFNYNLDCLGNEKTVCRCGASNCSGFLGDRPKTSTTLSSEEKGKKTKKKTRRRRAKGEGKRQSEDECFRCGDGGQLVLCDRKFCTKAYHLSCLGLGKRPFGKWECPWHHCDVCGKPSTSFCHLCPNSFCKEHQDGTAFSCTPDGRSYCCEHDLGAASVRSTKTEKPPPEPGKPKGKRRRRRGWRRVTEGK
PfHsp90 set2: inhibits growth of yeast expressing Plasmodium falciparum Hsp90. S. cerevisiae expressing PfHsp90, BacTiter-Glo ATP, 48 h; yeast lacking PDR1 and PDR3 efflux regulators. inhibition, % at 9.4 µM. 310,000 tested, 0.32% active. AID 504621;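 active = every replicate shows inhibition above about 80%, whatever the replicate mean, limit read from the data; inconclusive = mean inhibition reaches the set limit but some replicate falls short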;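 note: 0% = DMSO neutral controls and 100% = 20 µM radicicol positive controls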
MITF TRPM1 HTS: increases MITF-driven TRPM1 promoter luciferase signal; AID 588334; SK-MEL-5 TRPM1-promoter luciferase, 24 h; % of positive control, neutral wells = 0; activation, % at 12.5 µM; 300,000 tested, 0.75% active;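 active = mean activation of at least 80% with every replicate also reaching 80%; inconclusive = mean reaches 80% but some replicate falls short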;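 note: 0% = neutral control wells and 100% = parthenolide positive control wells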
Wnt act: Wnt/beta-catenin pathway activation; Wnt/beta-catenin reporter cell assay, activator, plate reader; activation, % at 9.35 µM; 300,000 tested, 1.2% active; AID 743398; in the data active = activation above about 30%, passing the limit was not always enough; inconclusive = no clear call, values can overlap the other calls;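 note: 0% = neutral control wells and 100% = positive control wells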
TRPM1 prom inh: MITF TRPM1 promoter inhibition in SK-MEL-5 cells; SK-MEL-5 TRPM1 promoter luciferase, 24 h; inhibition, % at 12.5 µM; 330,000 tested, 0.83% active; AID 488899;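 active = mean inhibition across replicates of 60% or more, whatever share of single replicates reaches that level; inconclusive = some that reach 60%, reason not given; inactive = mean inhibition across replicates below 60%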
Glyco luc inh: N-linked glycosylation inhibition. D54 ERlucT glycosylation luciferase reporter, 24 h; percent of 100 nM tunicamycin response. reporter increase, % at 12.5 µM. 360,000 tested, 0.23% active. AID 588692;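 active = mean luciferase reporter signal, scaled so untreated is 0 and the glycosylation-blocking control 100, at or above a set limit in every replicate; inconclusive = mean reaches the limit but not every replicate does; inactive = mean below the limit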;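 note: luciferase carries N-glycosylation sites so blocking glycosylation raises the light; 0% = median of neutral control wells and 100% = median of 100 nM tunicamycin wells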
* marks the source's active call; other numbers are inactive results; ? = inconclusive; . = no result shown; ! = a repeat was not active. Shown are actives, neighbours in structure and some others; about 2.9% of the full set was active somewhere.

SMILES | NSD2 inh | PfHsp90 set2 | MITF TRPM1 HTS | Wnt act | TRPM1 prom inh | Glyco luc inh
Nc1c(N(CCC2=CCCCC2)C(=O)CCCOc2ccccc2)c(=O)[nH]c(=O)n1Cc1ccccc1 | . | . | -12.9 | -3.1 | 11.9 | -1.3
COc1ccccc1C(=O)Cc1ccccc1 | -1.4 | . | 18.2 | -3.5 | -15.2 | -2.4
CCCSc1nc2c(cnn2-c2ccccc2)c(=O)[nH]1 | . | -35.1 | -5.1 | -2.8 | 6.1 | -4.4
CC(=O)c1ccc(-n2c(SCC(=O)c3c[nH]c4ccccc34)nc3ccccc3c2=O)cc1 | -1.7 | -9.8 | -8.8 | 44.8* | 7.5 | -2.6
CCOc1ccc(N/C=C/C(=O)c2ccc(OC)cc2)c([N+](=O)[O-])c1 | -4.0 | -3.9 | 98.2* | 5.9 | -96.2 | -1.3
Oc1ccc(Cl)cc1CNc1nccs1 | -2.7 | -9.6 | . | 45.3* | 4.9 | 2.7
Nc1ncccc1OCc1ccc(Cl)c(Cl)c1 | 2.8 | 7.8 | . | 46.9* | -47.7 | -4.1
NC(=O)c1c(NC(=O)c2ccncc2)sc2c1CCCC2 | 1.9 | 1.5 | 24.3 | -0.6 | -21.2 | -0.5
COC(=O)C1=C(C)N(C)C(=NCc2ccc3c(c2)OCO3)NC1c1ccccc1 (stereo not given) | . | . | . | -0.5 | . | .
COC(=O)NC(=C(Cl)Cl)S(=O)(=O)c1ccccc1 | 4.5 | . | -30.2 | 2.9 | 31.3 | 50.7*
O=C(Nc1nc2cc3c(cc2s1)OCCO3)c1cccs1 | -2.4 | 55.6 | -15.4 | 32.4* | 14.8 | -17.9
N/C(Cc1nc(-c2ccc(Cl)cc2)cs1)=N/O | -1.3 | -13.6 | . | 36.9* | -25.5 | -0.5
CN(C)S(=O)(=O)c1ccc(N2CCCC2)c(C(=O)Nc2nc3ccc(F)cc3s2)c1 | -0.4 | 3.7 | -9.9 | 0.0 | 6.8 | 63.5*
CC1Sc2ccc(S(=O)(=O)CCC(=O)N3CCN(c4cccc(Cl)c4)CC3)cc2NC1=O (stereo not given) | -1.5 | 10.7 | -17.1 | 1.8 | 14.6 | -2.8
COC(=O)[C@H](C)NC(=O)C(Cc1ccc2c(c1)OCO2)NC(C)=O (stereo not given in full) | 1.0 | . | . | . | . | .
OCCCCCN=c1cc(-c2ccccc2)oc2ccc(Cl)cc12 | 3.1 | 13.8 | 2.7 | . | -1.1 | 50.9*
O=[N+]([O-])c1ccccc1C=NNc1ccccc1 | 6.1 | 5.9 | 26.9 | 35.4* | -22.7 | -8.1
OCCNCC(O)Cn1c2ccccc2c2ccccc21 (stereo not given) | -2.9 | -37.1 | -1.4 | -0.6 | 4.8 | -1.8
O=C(NCC1CCN(C(=O)C(=O)c2cc3ccccc3o2)CC1)c1ccncc1 | -1.1 | . | . | -3.1 | . | .
COc1ccc(-c2nc3ccccc3n2Cc2ccc(C)cc2)cc1 | -1.1 | . | 15.6 | . | -13.7 | -5.5
CC(C)CC[n+]1ccn(-c2nc3ccccc3nc2[N-]S(=O)(=O)c2ccccc2)c1 | 3.5 | -1.6 | 10.0 | . | -5.5 | -4.0
COc1cc(OC)cc(-c2nnc(SCC(=O)N(C(C)C)C(C)C)o2)c1 | -4.9 | 16.9 | 4.0 | . | -5.5 | -1.8
Cc1ccc(S(=O)(=O)Nc2cc(C(=O)O)ccc2N2CCC(C)CC2)cc1C | -2.4 | . | . | . | . | .
Cc1ncoc1C(=O)Nc1nccs1 | -0.3 | -9.8 | 5.7 | -2.3 | -3.2 | 5.1
O=C(Nc1nnc(-c2ccc3c(c2)CCCC3)o1)c1c(F)cccc1F | -1.4 | -22.0 | 23.4 | -0.2 | -20.9 | -1.3
SMILES | NSD2 inh | PfHsp90 set2 | MITF TRPM1 HTS | Wnt act | TRPM1 prom inh | Glyco luc inh
COc1ccc(-c2c(C)nc3c(-c4ccsc4)cnn3c2N)cc1 | 0.1 | 13.4 | 94.1* | 28.7 | -85.4 | -15.0
Cn1c(=O)oc2ccc(S(=O)(=O)Nc3ccc(Cl)cc3[N+](=O)[O-])cc21 | 1.9 | . | . | -0.8 | . | .
Cc1nc(-c2ccccc2)nc2[nH]ccc(=O)c12 | -4.3 | . | . | 26.9 | -43.7 | 5.8
COC(=O)CSc1nnc(CNC(=O)c2ccc(S(=O)(=O)N3CCOCC3)cc2)n1C | -1.5 | -17.0 | 1.4 | -5.0 | 5.9 | 0.6
Cc1cc(N2CCNC[C@@H]2C)ccc1N1CCN(Cc2ccccc2)[C@@H](C)C1 | . | . | . | -4.2 | . | .
CCCCCCCCN1C(=O)[C@@H](CC(=O)N2CCN(C(=O)c3ccco3)CC2)C[C@@]2(C(=O)OC)C1=C[C@H](C(C)(C)C)O[C@@H]2C | . | . | . | -8.6 | . | .
O=[N+]([O-])c1ccc(COc2cccc3cccnc23)cc1 | 47.2 | -7.4 | 93.4* | 13.2 | -84.5 | -0.6
CCc1ccc(CNCCNC(=O)c2ccco2)cc1 | -0.2 | 7.2 | -6.8 | 42.3* | 6.6 | -0.9
Cc1nc(N2CCN(Cc3ccccc3)CC2)nc2c1C(=O)CC(c1ccco1)C2 (stereo not given) | 1.4 | . | -10.2 | . | 12.2 | -5.3
Cc1cc(NC(=O)Cc2cn(Cc3ccccc3)c3ccccc23)ccc1Oc1cccnc1 | . | . | . | 4.0 | . | .
Cc1ccnc(NC(=O)c2ccc(Cl)s2)c1 | -2.7 | 18.4 | 87.1* | . | -88.1 | -3.6
c1ccc(CNc2c3ccccc3nc3ccccc23)cc1 | . | 1.2 | -73.7 | -1.1 | 75.5* | 24.2
COC(=O)Nc1nnc(COc2ccccc2)s1 | -0.7 | . | . | 2.8 | . | 1.8
CCCCC1(C(=O)OC)NC(c2ccc(O)cc2)C2C(=O)N(c3ccccc3)C(=O)C21 (stereo not given) | 2.5 | 11.9 | -4.9 | -1.0 | 4.3 | 1.0
Cc1ccc(OCc2ccc([N+](=O)[O-])cc2)c([N+](=O)[O-])n1 | -4.3 | 10.3 | 138.8* | 33.2* | -135.4 | -2.5
Cc1nn(C)c(C)c1/C=C(/C(=O)C(C)(C)C)n1cncn1 | 0.6 | -4.0 | . | -3.0 | 9.1 | -2.1
c1ccc(CSc2ccc(-c3ccccn3)nn2)nc1 | 20.5 | -0.6 | 44.2 | 8.8 | -38.6 | -3.8
CCC(=O)N1CCc2cc(S(=O)(=O)CCC(=O)Nc3ccc(C)cn3)ccc21 | -2.4 | 6.6 | 2.6 | -0.2 | -7.2 | 1.3
COc1cccc(CSc2nc3ccccc3[nH]2)c1 | -3.4 | -31.2 | 73.7 | 59.2* | -79.1 | -1.1
COc1ccccc1NC(=O)Nc1ccc(C(=O)N2CCCCC2)cc1 | -1.0 | 31.5 | 111.1* | 15.1 | -110.3 | -4.5
c1ccc(-c2ccc(-c3ccncn3)cc2)cc1 | 5.8 | -4.6 | . | 44.0* | -40.5 | -5.2
Oc1cccc2ccc(Nc3ccccn3)nc12 | 3.9 | . | . | . | 86.0* | -1.7
CCc1sc(C(=O)Nc2ccc3nc(C)sc3c2)cc1C | -10.6 | -18.3 | 90.3* | 12.8 | -86.9 | -1.2
CC(C)C(=O)N1CCN(c2ccc(NC(=O)c3ccc([N+](=O)[O-])o3)cc2Cl)CC1 | 11.7 | -2.0 | -85.3 | -20.4 | 85.2* | -6.0
CCOC(=O)CC(NS(=O)(=O)c1ccc(OC)c(OC)c1)c1cccc([N+](=O)[O-])c1 (stereo not given) | 0.5 | -23.1 | -3.1 | 1.1 | 5.8 | 1.6
C=CCc1ccc(OCC(O)COCC)c(OC)c1 (stereo not given) | 1.0 | -4.2 | 92.7* | . | -93.9 | 0.0
CCOc1ccc2nc(SCC(=O)NC(=O)NCc3ccco3)sc2c1 | -1.1 | -17.6 | . | -0.8 | -2.5 | 0.2
Cc1cc(Nc2cccc(C(F)(F)F)c2)cc(=O)n1-c1cccc(C(F)(F)F)c1 | . | . | . | 6.4 | . | .
Cc1ccc(-c2nnc(N(C)C(=O)c3cccnc3)s2)cc1 | -4.0 | 24.1 | 29.1 | 27.5 | -25.7 | -2.1
CCN(CC)c1ccc(C=Nn2c(-c3cc(C)[nH]n3)n[nH]c2=S)cc1 | 9.7 | . | . | . | . | .
